# Assay outcomes from PubChem.
# The entries come from a sample that favours hits as a whole.
# Pf Dd2 growth: inhibitors of Plasmodium falciparum Dd2 growth; P. falciparum Dd2 growth, SYBR Green, 72 h; 120,000 compounds, 4.3% hits; AID 1347417; Potency, µM (top dose mostly 28.9 µM), for the others: at the highest dose activity, negative = inhibition, actives largely listed as inhibitors; active means well fitted inhibition curve with a large enough effect;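 further: plate controls were DMSO vehicle for no effect and reference drug for full effect; nearly all actives have a fitted effect of over 65% in size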
#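 Readout: SYBR Green fluorescence, 485 nm excitation, 535 nm emission, after ~16 h lysis at 37C. Before that, Dd2-infected red cells (2.5% hematocrit) grew 72 h with compound, 29 uM top final concentration.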
# Starred values were filed as active, the others as inactive; i = inactive; ! = a repeat was not active; [ ] = dose if it differs, or a comment. Potency means the concentration at half of the fitted maximal effect.
SMILES,Pf Dd2 growth
CNS(=O)(=O)c1cc(-c2nnc(Nc3cc(C)ccc3C)c3ccccc23)ccc1C,5µM*
CC(C)(Oc1nn(Cc2cccc(Cl)c2)c2ccccc12)C(=O)N1CC(O)C1,-25%[44.1 µM]
O=C(c1ccn2cncc2c1)N1CCOCC1,5%[44.1 µM]
COc1cccc(-c2ncc3c(n2)OCCN(Cc2ccc(F)cc2F)C3=O)c1F,10µM*
Cc1ccc(-c2nnc(C3CN(C(=O)c4n[nH]c5ccccc45)CC34CCOCC4)o2)cc1 (centres undefined),8.9µM*
CC1(C(=O)NCc2cccnc2)CCc2cnc(NCc3ccccc3)nc21 (centres undefined),i
O=C(Nc1cccc(C(F)(F)F)c1)N[C@@H]1C[C@H](CO)[C@@H](O)[C@H]1O,-15%[44.1 µM]
Cc1ccc(Cc2c(C)nc3nc(SCC(=O)NC(C)c4ccccc4)nn3c2C)cc1 (centres undefined),10%
Cc1ccc(-n2c(C3CCN(C(=O)Cc4ccccc4Cl)CC3)n[nH]c2=O)cc1,-17%
CCOc1ccccc1NC(=O)C1CN(S(=O)(=O)C2CC2)CC12CCCCC2 (centres undefined),i
CCC(=O)N1CCc2cc(Br)cc(S(=O)(=O)NCCc3ccccc3)c21,-24%
CC1(C)[C@H]2CC[C@@H](CNC(=O)c3ccccc3)[C@@H]1C2,-12%[44.1 µM]
COc1ccc(-c2nc3ccccc3o2)cc1NC(=O)COc1ccc(C(C)(C)C)cc1,7.9µM*
Cc1cccc(Cn2c(SCc3ccc(C(=O)NCCc4ccccc4)cc3)nc3ccncc32)c1,3.2µM*
O=C(Cn1nc2c(cc1=O)CCCC2)NCCCc1nc2ccccc2[nH]1,5%
COC(=O)Cn1c(SCCOc2ccccc2Cl)nc2ccccc21,22%
OC(c1cccc(C(F)(F)F)c1)c1nc(Nc2ccc(F)cc2F)n[nH]1 (centres undefined),i
COc1ccc(N2CCN(CC(O)COc3ccc(C)cc3C)CC2)cc1 (centres undefined),1%
CN(C)c1ccc(C(=O)N2CC[C@@H](CC(=O)O)[C@@H](CCN3CCCCC3)C2)cc1,i
CN(C)Cc1nnc(C2CC(NC(=O)C3(C#N)CCOCC3)C2)n1C (centres undefined),0%
CCOC(=O)c1c(Nc2ccc(F)cc2)nnc(-c2ccccc2)c1-c1ccccc1,-29%
Cn1c(CN2CCC(O)CC2)nnc1C1CCCN(C(=O)CCN)C1 (centres undefined),-10%
c1ccc(CN2CCC(N3CC(OCC4CC4)C34CCOCC4)CC2)cc1 (centres undefined),5.6µM*
COCCC1(NC(=O)C(C)c2ccccc2)CCN(S(C)(=O)=O)CC1 (centres undefined),-4%
Nc1c(C(=O)Nc2ccc(OC(F)(F)F)cc2)sc2nc(-c3ccncc3)ccc12,i
SMILES,Pf Dd2 growth
CNc1ncc(C(=O)N2C[C@H]3COc4ccccc4C[C@@]3(C(=O)O)C2)cn1,-4%
O=C1NC[C@@H](CCC(=O)N2CCc3ccccc32)N2C[C@@H](NS(=O)(=O)c3ccc(F)cc3)C[C@@H]12,i
O=C(CC1CCCN(c2cn[nH]c(=O)c2)C1)Nc1ccccc1F (centres undefined),19%
CCc1ccccc1NC(=O)CSc1nc(-c2ccccc2OC)nc2c1Cc1c(CO)cnc(C)c1O2,-12%
COc1ccc(C(=O)N2CCCC(n3cc(-c4nc(C(C)C)no4)nn3)C2)cc1 (centres undefined),13µM*
CCn1c(CO)nnc1C1CC(NC(=O)Cc2c(C)n[nH]c2C)C1 (centres undefined),-2%
CCOC(=O)c1cnc2ccc(OC)cc2c1Nc1cccc(C(C)=O)c1,-7%
Cc1ccc(-c2noc([C@@H]3Cc4nc[nH]c4CN3C(=O)CCC(=O)O)n2)cc1,-15%[44.1 µM]
CCOc1ccc(-n2c(-c3ccc(OC)cc3)cc3c2CC(C)(C)CC3=O)cc1,10%
Cc1ccc(C(=O)N2CCN(C(=O)c3nnn4c3COC(c3ccc(Cl)cc3)C4)CC2)s1 (centres undefined),2.8µM*
CCNC(=O)NCCc1noc(-c2ccncc2)n1,79%
O=C1NCCOCCN(S(=O)(=O)c2cccc3cccnc23)[C@@H]2CCCC[C@H]12,-13%
CN(C(=O)CSc1nc2ccc(NC(=O)c3ccccc3F)cc2s1)c1ccccc1,-24%
CCn1cc(CN(C)C(=O)CCC[C@H]2NC[C@@H]3C[C@H]2CN(Cc2ccccc2)C3)c(C)n1,-24%
CC(C)Cc1cc(C(=O)N[C@H]2CN(C(=O)N(C)C)C[C@@H]2C2CC2)nc(N)n1,9%
O=S(=O)(NCC1CCOCC1)c1cccc(F)c1,46%
CCCNC(=O)N1CCC2(CC1)CC(N(C(=O)NC(C)C)C1CC1)CCO2 (centres undefined),8%
C=CCN1CCN(C(=O)C2CCN(C(=O)N3CC4CC(C3)[C@H]3CCCC(=O)N3C4)CC2)CC1 (some centres undefined),6%
CCC(C(=O)NC1CCCCC1)n1c(SCc2cccc(C)c2)nc2ccncc21 (centres undefined),-30%
Cc1ccc(-c2ccc3nnc(CNC(=O)c4ccco4)n3n2)cc1C,8%
CCCn1c2ccccc2c2cnn(CC(=O)NCCN(CC)CC)c(=O)c21,i
O=C(NCCc1ccccc1)c1ccc(CSc2nc3cccnc3n2Cc2ccccc2F)cc1,8.9µM*
O=C(c1ccc(F)cc1)N1CCc2nc(-c3ccc(Cl)cc3)nc(-c3ccccc3)c2C1,i
O=[S+]1([O-])NCC2(CCN(Cc3ccc(OC(F)(F)F)cc3)C2)Nc2ccccc21 (centres undefined),-12%
Cc1ccc(CN2CCC(CNC(=O)c3cc4ccc5cccnc5c4[nH]3)CC2)cc1,3.5µM*
SMILES,Pf Dd2 growth
Cc1nc(N2CCC(NC(=O)Cc3cccs3)CC2)cc(C(F)(F)F)n1,i
O=C1CC(c2ccccc2)N(Cc2ccccn2)CCCCCN1 (centres undefined),-17%
CCOC(=O)C1=C(CN2CCN(c3cccc(Cl)c3)CC2)NC(=O)NC1c1ccc(Cl)cc1 (centres undefined),i
Cc1ccc(-n2ncc3c2CCCC3NC(=O)c2cc(C(C)C)no2)cc1C (centres undefined),-1%
COc1ccc(N2CCN(C(=O)CSc3n[nH]c(-c4ccccc4)n3)CC2)cc1,6%
C=CCNC(=O)CC1CCCN(c2cnn(CC)c(=O)c2)C1 (centres undefined),21%
COc1ncccc1C(=O)N1CCc2onc(-c3cccc4ccccc34)c2C1,-20%
CC(=O)Nc1cccc2ccc(OCc3nnc(C(=O)N4CCC[C@@H]4c4ccc(Br)cc4)n3Cc3ccccc3)cc12,11µM*
O=C1CC(c2ccccc2)N(C(=O)C2CC2)CCCN(C(=O)NC2CCCCC2)CCN1 (centres undefined),i
COc1cc(F)ccc1-c1cc2c(ccn2C)c(C(=O)NCCc2cnc[nH]2)n1,-15%[44.1 µM]
CC(C)(C)CN1CC[C@H]2COC(=O)N2c2cc(F)ccc2C1,8%[44.1 µM]
O=C(C[C@@H]1C[C@@H]2C=C[C@H]1C2)NCc1cccnc1-n1cnc2ccccc21,-17%
CCOc1ccc(C(=O)Nc2ccc3nc(N(CC)CC)cc(C)c3c2)cc1,-8%
CCN(CC)Cc1ccc2c(c1)CN(C(=O)c1cncc(Br)c1)CCO2,8.9µM*
CC(C)C[C@@H]1N[C@H](C(=O)O)Cc2cn(CC3CCC3)c3cccc1c23,i
CCNC(=O)N1CCCCCCNC(=O)[C@@H]2CCCC[C@@H]21,4%
CCc1cccc(NC(=O)CN2CCCN(Cc3cccc(C)c3)S2(=O)=O)c1,28%
CC1CCc2nc(NC(=O)Cc3ccc(Cl)cc3)sc2C1 (centres undefined),84%
COc1ccc(C(=O)N2CCc3nc(C4CC4)nc(-c4ccc(Cl)cc4)c3CC2)cc1,10µM*
